Entries with a potency or affinity are not part of this list. Activity calls are given as the source filed them. Unless noted, how the calls were made is not given here.

Chain of Calcium-dependent protein kinase 1 (Plasmodium falciparum (isolate 3D7)) (P62344 whole entry, looked up): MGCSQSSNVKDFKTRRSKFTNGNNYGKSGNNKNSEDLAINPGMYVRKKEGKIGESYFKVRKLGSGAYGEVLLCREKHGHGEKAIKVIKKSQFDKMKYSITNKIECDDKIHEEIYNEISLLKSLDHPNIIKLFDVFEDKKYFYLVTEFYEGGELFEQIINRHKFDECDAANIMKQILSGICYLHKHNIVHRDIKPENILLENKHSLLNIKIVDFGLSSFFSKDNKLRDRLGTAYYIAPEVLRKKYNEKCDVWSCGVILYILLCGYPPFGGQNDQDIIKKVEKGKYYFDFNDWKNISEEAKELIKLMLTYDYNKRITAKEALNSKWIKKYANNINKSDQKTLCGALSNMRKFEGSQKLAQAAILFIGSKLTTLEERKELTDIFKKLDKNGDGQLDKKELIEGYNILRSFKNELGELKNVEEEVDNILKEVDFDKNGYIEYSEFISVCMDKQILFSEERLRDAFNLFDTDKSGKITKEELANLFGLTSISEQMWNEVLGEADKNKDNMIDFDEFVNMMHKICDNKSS

The first assay addresses Calcium-dependent protein kinase 1 (Plasmodium falciparum (isolate 3D7)) (UniProt P62344). The experiment in a line: PfCDPK1 kinase inhibitors, biochemical, TCAMS library (AID 1159585; cut-off not given, nearly all actives have IC50 up to about 0.98 µM;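 further: inhibitors leave more ATP so luminescence rises with inhibition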). The note with it: recombinant PfCDPK1, Kinase-Glo ATP depletion luminescence.
As for `Cc1cc(N(C)CCCN(C)C)nc(Nc2ccc(Br)cc2)n1`, the outcome was inactive.

As to `Cc1noc(C)c1-c1cccc(CNCc2cccc(-c3ccc(-c4nc5ccc(C(F)(F)F)cc5[nH]4)s3)c2)c1`, the outcome was inactive.

Take `CN(C(=O)C1(c2ccc(Cl)cc2)CC1)C1CCN(CCCCCNC(=O)/C=C/c2ccc(Cl)c(Cl)c2)CC1`: the result was inactive.

With `Cc1cc(N[C@@H](CC(C)C)C(=O)Nc2ccccc2)nc(NCC2CCCCC2)n1`, the result was inactive.

With `Nc1c2c(nc3ccc(NC(=O)CCCCCCc4ccccc4)cc13)CCCC2`, the result was inactive.

As for `O=C(/C=C/c1ccccc1Cl)NC1CCC(CN2CCC(c3c[nH]c4ccncc34)CC2)CC1` (stereo not given), the result was inactive.

Regarding `Cc1ccc(Cn2nc(Cl)c(N3CCCNCC3)cc2=O)cc1NC(=O)Nc1ccc(-c2ccccc2)cc1`, the outcome was inactive.

`COc1c(C2CCN(CCCCNC(=O)c3ccc(NC(=O)c4ccc(C#N)cc4)cc3)CC2)ccc2c1CCCC2`: the outcome was inactive.

For `O=S(=O)(NCCN1CCCC1)c1ccc(-c2ccc(CNCc3ccc(F)cc3)cc2)s1`, the result was inactive.

`CCN(c1ccccc1)S(=O)(=O)c1ccc(OC)c(NC(=O)c2cccc(C(F)(F)F)c2)c1`: the result was inactive.

In the case of `O=C(Nc1cccc(C(F)(F)F)c1)c1ccc(S(=O)(=O)NCC2CCN(CC3CCCCC3)CC2)cc1`, the outcome was inactive.

With `Cc1cc(N(C)C2CCN(CC3CCCCC3)C2)nc(Nc2ccc(Br)cc2)n1` (stereo not given), the result was inactive.

Take `CC(=O)Nc1ccc(OCCCCN(Cc2ccccc2C(F)(F)F)c2ccc(C#N)c(C(F)(F)F)c2)cc1`: the result was inactive.

Take `Cc1cccc2[nH]c(-c3cccc(-c4cccc(NC(=O)Nc5ccc(Cl)cc5)c4)c3)nc12`: the result was inactive.

Consider `CC(C)(C)c1ccc(CNC(=O)c2cc(CNC3CCNC3)ccc2O)cc1` (stereo not given), for which the outcome was inactive.

Regarding `Cc1cc(NC(=O)c2cccs2)ccc1OC1CCN(Cc2ccccc2)CC1`, the outcome was inactive.

Take `CCOc1c(CNCCCNc2nc3ccccc3[nH]2)cc(I)cc1OC`: the outcome was inactive.

Turning to `Cc1ncccc1-c1cccc2c(NC(=O)Nc3ccc4nccc(N5CCN(C)CC5)c4c3)cccc12`, the outcome was inactive.

`COc1cc(CNCCC(C)C)ccc1OCc1cccc(COc2ccc(CNCCC(C)C)cc2OC)c1`: the outcome was inactive.

In the case of `O=C(Cc1ccc(Cl)cc1)NC1CCN(c2ccnc3cc(Cl)ccc23)C1` (stereo not given), the result was inactive.

Turning to `Cn1nccc1C(=O)NCCNCc1cccc(-c2ccc(-c3nc4ccc(C(F)(F)F)cc4[nH]3)s2)c1`, the result was inactive.

For the compound `CCNc1cc(C)nc(Nc2ccc(NC(=O)c3ccccc3)cc2)n1`, the result was inactive.

Regarding `CCCn1cnc2cc(C(=O)Nc3ccc(-c4cccc(CN(C)C)c4)cc3)ccc2c1=O`, the outcome was inactive.

With `c1ccc(COc2ccccc2COc2ccccc2-c2ccc3cccnc3n2)cc1`, the outcome was inactive.

With `COc1ccc2c(ccc3c2ncc2c(=O)n(-c4ccccc4)[nH]c23)c1`, the outcome was inactive.

Consider `O=C(Nc1ccc(-c2nc3ccccc3[nH]2)cc1)c1cnc(Cl)c(Cl)c1`, for which the result was inactive.

With `Nc1c(Cl)cc(C(O)CNCCCCCOCCc2ccccc2)cc1C(F)(F)F` (stereo not given), the outcome was inactive.

As to `CON(C)C(=O)[C@@H](CCCCNC(=O)OCc1ccccc1)NC(=O)OC(C)(C)C`, the result was inactive.

`CC(C)(C)C1CC(=O)C[C@@H]2C(=O)N(c3ccc(Br)cc3)C(=O)[C@H]12` (stereo not given in full): the result was inactive.

For `CC1(C)CCCC(=Cc2ccc(Br)cc2)C1(O)Cn1ccnc1` (stereo not given), the result was inactive.

In the case of `O=C(NCC1CC1)C1Cc2c([nH]c3ccc(Br)cc23)C2(CCN(CCc3ccccc3)CC2)N1` (stereo not given), the outcome was inactive.

On to `CCc1cn2c3c(cc(C(=O)N[C@@H](Cc4cc(F)cc(F)c4)[C@H](O)CNC4CCCCC4)cc13)N(C)S(=O)(=O)CC2`, for which the result was inactive.

Take `CC(CNC1CCN(CCn2c(=O)ccc3ccc(F)cc32)CC1)c1ccccc1` (stereo not given): the outcome was inactive.

In the case of `CC(CCCCOCCc1ccccc1)NCC(O)c1cc(Cl)c(N)c(Cl)c1` (stereo not given), the outcome was inactive.

As to `Cc1cc(N)c2cc(NC(=O)c3cccc(C(=O)Nc4ccc5nc(C)cc(N)c5c4)c3)ccc2n1`, the result was inactive.

Take `O=C(/C=C/c1ccc(Cl)c(Cl)c1)NCCCCCN1CCC(C(=O)Nc2ccc(Cl)c(Cl)c2)CC1`: the result was inactive.

Regarding `NCC1CCCN1Cc1ccc(-c2cccc(-c3nc4ccc(C(F)(F)F)cc4[nH]3)c2)cc1` (stereo not given), the result was inactive.

In the case of `COc1ccc(-c2nc(-c3ccc([N+](=O)[O-])cc3)no2)cc1OC`, the outcome was inactive.

As to `CC(C)C[C@@H](/C=N/N1CCOC1=O)NC(=O)[C@H](CC(C)C)NC(=O)c1ccc(F)cc1`, the result was inactive.

As for `Cc1nc2ccc3ccc(CNc4ccc5c(c4)CN([C@H](CCC(=O)O)C(=O)O)C5=O)cc3c2c(=O)[nH]1`, the result was inactive.

The target in another assay is Plasmodium falciparum protein kinase 6 (PK6, PF3D7_1337100) (UniProt Q8IDW1). The experiment in a line: PfPK6 kinase inhibitors, biochemical, TCAMS library (AID 1159586). The note with it: recombinant PfPK6, Kinase-Glo ATP depletion luminescence.
Chain of Plasmodium falciparum protein kinase 6 (PK6, PF3D7_1337100) (Q8IDW1 1-305): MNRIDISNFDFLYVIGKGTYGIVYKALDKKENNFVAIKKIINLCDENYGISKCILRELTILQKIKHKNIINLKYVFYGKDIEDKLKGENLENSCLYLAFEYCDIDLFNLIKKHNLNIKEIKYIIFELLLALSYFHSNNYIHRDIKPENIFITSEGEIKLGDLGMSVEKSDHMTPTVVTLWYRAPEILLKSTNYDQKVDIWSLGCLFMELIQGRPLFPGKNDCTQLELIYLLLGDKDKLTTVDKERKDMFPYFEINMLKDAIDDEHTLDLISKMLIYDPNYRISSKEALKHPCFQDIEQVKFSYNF
As for `Cc1cc(N(C)CCCN(C)C)nc(Nc2ccc(Br)cc2)n1`, the result was inactive.

Regarding `Cc1noc(C)c1-c1cccc(CNCc2cccc(-c3ccc(-c4nc5ccc(C(F)(F)F)cc5[nH]4)s3)c2)c1`, the result was inactive.

Take `CN(C(=O)C1(c2ccc(Cl)cc2)CC1)C1CCN(CCCCCNC(=O)/C=C/c2ccc(Cl)c(Cl)c2)CC1`: the result was inactive.

Take `Cc1cc(N[C@@H](CC(C)C)C(=O)Nc2ccccc2)nc(NCC2CCCCC2)n1`: the outcome was inactive.

Take `Nc1c2c(nc3ccc(NC(=O)CCCCCCc4ccccc4)cc13)CCCC2`: the result was inactive.

For `O=C(/C=C/c1ccccc1Cl)NC1CCC(CN2CCC(c3c[nH]c4ccncc34)CC2)CC1` (stereo not given), the outcome was inactive.

With `Cc1ccc(Cn2nc(Cl)c(N3CCCNCC3)cc2=O)cc1NC(=O)Nc1ccc(-c2ccccc2)cc1`, the result was inactive.

Take `COc1c(C2CCN(CCCCNC(=O)c3ccc(NC(=O)c4ccc(C#N)cc4)cc3)CC2)ccc2c1CCCC2`: the result was inactive.

Regarding `O=S(=O)(NCCN1CCCC1)c1ccc(-c2ccc(CNCc3ccc(F)cc3)cc2)s1`, the result was inactive.

For the compound `CCN(c1ccccc1)S(=O)(=O)c1ccc(OC)c(NC(=O)c2cccc(C(F)(F)F)c2)c1`, the outcome was inactive.

Take `O=C(Nc1cccc(C(F)(F)F)c1)c1ccc(S(=O)(=O)NCC2CCN(CC3CCCCC3)CC2)cc1`: the result was inactive.

Take `Cc1cc(N(C)C2CCN(CC3CCCCC3)C2)nc(Nc2ccc(Br)cc2)n1` (stereo not given): the outcome was inactive.

In the case of `CC(=O)Nc1ccc(OCCCCN(Cc2ccccc2C(F)(F)F)c2ccc(C#N)c(C(F)(F)F)c2)cc1`, the outcome was inactive.

Regarding `Cc1cccc2[nH]c(-c3cccc(-c4cccc(NC(=O)Nc5ccc(Cl)cc5)c4)c3)nc12`, the result was inactive.

Consider `CC(C)(C)c1ccc(CNC(=O)c2cc(CNC3CCNC3)ccc2O)cc1` (stereo not given), for which the outcome was inactive.

For `Cc1cc(NC(=O)c2cccs2)ccc1OC1CCN(Cc2ccccc2)CC1`, the result was inactive.

For `CCOc1c(CNCCCNc2nc3ccccc3[nH]2)cc(I)cc1OC`, the result was inactive.

In the case of `Cc1ncccc1-c1cccc2c(NC(=O)Nc3ccc4nccc(N5CCN(C)CC5)c4c3)cccc12`, the outcome was inactive.

Regarding `COc1cc(CNCCC(C)C)ccc1OCc1cccc(COc2ccc(CNCCC(C)C)cc2OC)c1`, the result was inactive.

Take `O=C(Cc1ccc(Cl)cc1)NC1CCN(c2ccnc3cc(Cl)ccc23)C1` (stereo not given): the outcome was inactive.

As for `Cn1nccc1C(=O)NCCNCc1cccc(-c2ccc(-c3nc4ccc(C(F)(F)F)cc4[nH]3)s2)c1`, the result was inactive.

For `CCNc1cc(C)nc(Nc2ccc(NC(=O)c3ccccc3)cc2)n1`, the outcome was inactive.

As to `CCCn1cnc2cc(C(=O)Nc3ccc(-c4cccc(CN(C)C)c4)cc3)ccc2c1=O`, the outcome was inactive.

In the case of `c1ccc(COc2ccccc2COc2ccccc2-c2ccc3cccnc3n2)cc1`, the result was inactive.

Turning to `COc1ccc2c(ccc3c2ncc2c(=O)n(-c4ccccc4)[nH]c23)c1`, the outcome was inactive.

In the case of `O=C(Nc1ccc(-c2nc3ccccc3[nH]2)cc1)c1cnc(Cl)c(Cl)c1`, the outcome was inactive.

For `Nc1c(Cl)cc(C(O)CNCCCCCOCCc2ccccc2)cc1C(F)(F)F` (stereo not given), the outcome was inactive.

As to `CON(C)C(=O)[C@@H](CCCCNC(=O)OCc1ccccc1)NC(=O)OC(C)(C)C`, the result was inactive.

`CC(C)(C)C1CC(=O)C[C@@H]2C(=O)N(c3ccc(Br)cc3)C(=O)[C@H]12` (stereo not given in full): the outcome was inactive.

With `CC1(C)CCCC(=Cc2ccc(Br)cc2)C1(O)Cn1ccnc1` (stereo not given), the result was inactive.

Regarding `O=C(NCC1CC1)C1Cc2c([nH]c3ccc(Br)cc23)C2(CCN(CCc3ccccc3)CC2)N1` (stereo not given), the outcome was inactive.

Take `CCc1cn2c3c(cc(C(=O)N[C@@H](Cc4cc(F)cc(F)c4)[C@H](O)CNC4CCCCC4)cc13)N(C)S(=O)(=O)CC2`: the outcome was inactive.

Turning to `CC(CNC1CCN(CCn2c(=O)ccc3ccc(F)cc32)CC1)c1ccccc1` (stereo not given), the result was inactive.

Regarding `CC(CCCCOCCc1ccccc1)NCC(O)c1cc(Cl)c(N)c(Cl)c1` (stereo not given), the outcome was inactive.

Consider `Cc1cc(N)c2cc(NC(=O)c3cccc(C(=O)Nc4ccc5nc(C)cc(N)c5c4)c3)ccc2n1`, for which the outcome was inactive.

On to `O=C(/C=C/c1ccc(Cl)c(Cl)c1)NCCCCCN1CCC(C(=O)Nc2ccc(Cl)c(Cl)c2)CC1`, for which the outcome was inactive.

As for `NCC1CCCN1Cc1ccc(-c2cccc(-c3nc4ccc(C(F)(F)F)cc4[nH]3)c2)cc1` (stereo not given), the outcome was inactive.

Take `COc1ccc(-c2nc(-c3ccc([N+](=O)[O-])cc3)no2)cc1OC`: the result was inactive.

For the compound `CC(C)C[C@@H](/C=N/N1CCOC1=O)NC(=O)[C@H](CC(C)C)NC(=O)c1ccc(F)cc1`, the outcome was inactive.

In the case of `Cc1nc2ccc3ccc(CNc4ccc5c(c4)CN([C@H](CCC(=O)O)C(=O)O)C5=O)cc3c2c(=O)[nH]1`, the outcome was inactive.
